# Bioassay records (PubChem)
# Sfp PPTase inh = Sfp phosphopantetheinyl transferase inhibition | Biochemical Sfp PPTase activity, qHTS | Potency, µM, usual class: inhibitors | hit rate 3.5% among 310,000;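 note: the enzyme is Sfp with the accession as filed and its product quenches rhodamine fluorescence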
#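 Step 1, compound plus 15 nM Sfp-PPTase, 15 min, room temperature. Step 2, add rhodamine-CoA (5 uM) and BHQ-2-YbbR (12.5 uM). Step 3, read 525/598 nm fluorescence at 0 and 30 min.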
# BAZ2B block = BAZ2B (human) inhibition; AlphaScreen BAZ2B-H3K14Ac peptide displacement; Potency, µM (series often up to 114 µM), actives largely listed as inhibitors; hit rate 4.4% among 360,000; AID 504333; note: nearly all actives have a fitted effect of over 60% in size
#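 Multi-concentration screen (max 110 uM) measuring displacement of acetylated histone H3 peptide from BAZ2B by AlphaScreen, using 50 nM protein, 50 nM peptide and 10 ug/mL streptavidin donor plus Ni-chelate acceptor beads.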
# L3MBTL1 inh = blocks human L3MBTL1. Q9Y468. AlphaScreen L3MBTL1–H3K9me1 peptide binding. Potency, µM (highest dose often 57.1 µM), hits mostly inhibitors. hit rate 0.66% among 230,000; note: nearly all actives have a fitted effect of over 60% in size
#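 L3MBTL1 (50 nM) pre-complexed 30 min with biotinylated H3(1-15)K9me1 peptide (75 nM), then compounds added for 30 min at room temperature; AlphaScreen streptavidin donor/nickel chelate acceptor beads (10 ug/mL final) read after 30 min dark incubation.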
# JMJD2A Tudor = inhibitors of human JMJD2A Tudor domain; O75164; AlphaScreen JMJD2A-Tudor / H3K4me3 peptide binding; Potency, µM (top dose mostly 114 µM), hits mostly inhibitors; hit rate 4.4% among 390,000; note: nearly all actives have a fitted effect of over 50% in size
# G9a inh = blocks human histone lysine methyltransferase G9a; G9a H3K9 monomethylation, AlphaScreen, 2 h; Potency, µM (titrated, usually from 102 µM), hits mostly inhibitors; hit rate 8.8% among 350,000; AID 504332; note: nearly all actives have a fitted effect of over 75% in size
# Target sequence (Q96KQ7 913-1193 limits assumed): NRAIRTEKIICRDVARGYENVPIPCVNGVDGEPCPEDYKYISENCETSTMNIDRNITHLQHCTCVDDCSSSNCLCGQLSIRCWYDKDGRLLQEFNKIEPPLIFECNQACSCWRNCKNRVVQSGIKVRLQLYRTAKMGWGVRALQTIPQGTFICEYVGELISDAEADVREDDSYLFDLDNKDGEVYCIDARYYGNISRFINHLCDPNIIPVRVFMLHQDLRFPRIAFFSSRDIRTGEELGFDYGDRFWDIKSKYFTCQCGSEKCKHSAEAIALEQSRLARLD
#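 Readings reflect AlphaScreen signal from monomethyl-H3K9 antibody detection. HMT at 20 nM; substrate b-H3K9 500 nM; cofactor SAM 20 uM; 2 h RT reaction; compounds tested as titrations in qHTS with 15 min preincubation.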
# HP1b chromo inh = blocks HP1-beta chromodomain binding to methylated histone tails. hit rate 0.56% among 390,000. Potency, µM (top dose mostly 114 µM), actives largely listed as inhibitors. P83916. AlphaScreen HP1-beta / biotin-H3K9me3 peptide binding; note: nearly all actives have a fitted effect of over 70% in size
# Target sequence (P83916 whole entry, looked up): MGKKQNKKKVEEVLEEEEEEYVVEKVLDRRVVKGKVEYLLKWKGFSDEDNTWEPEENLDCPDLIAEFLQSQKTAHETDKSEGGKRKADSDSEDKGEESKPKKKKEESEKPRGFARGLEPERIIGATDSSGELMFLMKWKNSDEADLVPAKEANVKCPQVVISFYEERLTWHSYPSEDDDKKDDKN
#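 Compound inhibition of the preformed complex between 50 nM HP1-beta and 50 nM biotinylated H3K9me3 peptide was read by AlphaScreen. Buffer was PBS pH 7.4 with 0.01% Tween-20. Incubations ran 30 min at room temperature, with 10 ug/mL donor/acceptor beads.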
# Numbers stand for hits; - = inactive; ? = inconclusive; . = no result given; [ ] = dose if it differs, or a comment. Rows were chosen to be rich in hits. Some 12% of all compounds tested hit in one or more screens of this group. Calls come from the whole dose curve; as a rule, active = well fitted curve in the direction sought with a large enough effect; inconclusive = small, poorly fitted or top-dose-only effect, or another doubt; inactive = no such curve, though single readings can be large; an effect the other way counts as inactive or inconclusive.
SMILES,Sfp PPTase inh,BAZ2B block,L3MBTL1 inh,JMJD2A Tudor,G9a inh,HP1b chromo inh
Cc1ccc(S(=O)(=O)CNC(=O)c2ccccc2)cc1,-,-,-,-,?,-
CCc1ccc(CN2C(=O)c3ccccc3C2C(=O)NCCc2ccc(OC)c(OC)c2)cc1 (configuration not stated),.,-,.,-,-,-
CCOc1cc(/C=N\NC(=O)OC(C)(C)C)ccc1OC(=O)c1ccco1,-,.,.,20µM,-,-
Cc1onc(-c2c(Cl)cccc2Cl)c1C(=O)NC(=S)Nc1sc2c(c1C(N)=O)CCC(C)C2 (configuration not stated),-,-,-,?,44.7µM,-
O=C(N/N=C/c1cc([N+](=O)[O-])ccc1O)c1cccc(N2CCCC2=O)c1,-,20µM,.,31.6µM,-,-
CC1CCN(c2[nH]c(=S)c(C#N)c3c2CCCC3)CC1,32µM,-,-,-,32µM,-
CC(C)C(C(=O)O)N1C(=O)/C(=C/c2cccn2C)SC1=S (configuration not stated),-,?,-,-,-,-
CC(C(=O)Nc1ccccc1C(=O)N1CCCC1)n1nnc2ccccc21 (configuration not stated),-,-,-,-,17.8µM,-
Cc1ccc(S(=O)(=O)CC(=O)N(CCCN(C)C)c2nc3ccc(C)cc3s2)cc1,.,-,-,-,-[0.501 µM],-
COc1ccc(CNS(=O)(=O)CCNC(=O)c2cccc(OC)c2)cc1,.,-,-,-,50µM,-
COc1ccc(Br)cc1CNC(=O)c1cc(=O)[nH]c2ccc(S(=O)(=O)N3CCCCC3)cc12,.,-,.,-,-,-
O=C(CCn1c(=S)[nH]c2ccccc2c1=O)NCC1CCCO1 (configuration not stated),-,-,-,50.1µM,?,-
CN1C(=O)N(C)c2ccc(Br)c3cccc1c23,-,-,.,45µM,-,-
O=C(O)CCC(=O)Nc1ccc(-c2csc(Nc3cccc4ccccc34)n2)cc1,.,-,-,-,-[12.7 µM],-
Cc1ccc(NC(=O)CCCN2C(=S)NC(C)(C)CC2C)cc1 (configuration not stated),-,-,-,-,-,-
CCCOc1ccc(Oc2nc(NCC(C)C)nc(N(C)C)n2)nn1,.,-,.,-,-,-
NCCNCCN,3.2µM,.,.,.,.,.
Cc1cc(C=C2C(=O)CCCC2=O)c(C)n1-c1ccccc1,-,50µM,?,?,50µM,-
CN(C)CCCN(C(=O)c1ccc2c(c1)OCCO2)c1nc2ccccc2s1,.,-,.,-,-,-
S=C(c1ccc(-c2ccc(Cl)c(Cl)c2)o1)N1CCOCC1,16µM,11µM,?,35µM,?,?
CCOC(=O)c1[nH]c2ccc(OC)cc2c1NC(=O)/C=C/c1ccc2c(c1)OCO2,-,-,-,-,-,-
COC(=O)c1ccccc1NC(=O)c1oc2ccc3c(c2c1C)C(=O)CC(C)(C)O3,.,-,.,-,-,-
CCO[C@H]1O[C@@H]([C@H](COCc2ccccc2)OCc2ccccc2)[C@@H](OCc2ccccc2)[C@H]1O,-,.,.,.,-[21.5 µM],.
Cn1c(=O)c2[nH]c(Nc3ccccc3)nc2n(C)c1=O,?,-,?,-,-,-
Cc1ccc(-c2nnc(Nc3cccc(Cl)c3)c3ccccc23)cc1S(=O)(=O)N1CCN(C)CC1,.,?,.,?,7.9µM,-
CCc1nnc(NC(=O)c2ccc(NC(=O)C(C)C)cc2)s1,-,-,-,-,56.2µM,-
O=C(Nc1ccc2oc(=O)ccc2c1)c1ccc(-c2cccc([N+](=O)[O-])c2)o1,-,35µM,-,-,?,-
COc1cccc(Cn2c(=O)n(-c3cccc(Cl)c3)c(=O)c3c4c(sc32)CN(C(C)=O)CC4)c1,.,-,.,-,-,-
CCN1C(=NCCCCO)N[C@@H](c2cccc(F)c2)C(C(=O)OC)=C1C,-,?,-,?,-[12.7 µM],-
C/C(=N\N1CCN(C2c3ccccc3-c3ccccc32)CC1)c1cccnc1,-,?,-,?,-[0.501 µM],-
